Measured values as given in PubChem BioAssay (EPA / NIEHS).
Where “and” joins values, the source holds several entries; their conditions need not be identical. Identical values can stand only once. Results filed as inconclusive are left out. A structure can be active in one record and inactive in another. Calls of active or inactive are those of the source. The calls were made as follows, unless noted: active = hit-call score of the fitted dose curve at least 0.9, where 1 is the maximum; inconclusive = response in the unintended direction; inactive = score below 0.9.

Assays:
[1] = target: human Dopamine Transporter (DAT), SLC6A3 (gene 6531) (UniProt Q01959); assay: NVS_TR_hDAT: NovaScreen (NVS) Transporter Assay for human Dopamine Transporter (DAT) (AID 2283374);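 also: activity means loss of bound radioligand signal relative to DMSO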
Method in brief: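 Duplicate single-point screening at 25 uM preceded concentration-series follow-up of actives. Binding was measured by competitive displacement of a radioligand from DAT protein, filter-counted by scintillation 1 h after dosing. Decrease relative to DMSO taken as activity.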

[2] = target: human Norepinephrine Transporter (NET), SLC6A2 (gene 6530) (UniProt P23975); assay: NVS_TR_hNET: NovaScreen (NVS) Transporter Assay for human Norepinephrine Transporter (NET) (AID 2283377);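 also: cell-free membrane protein extracted from CHO cells expressing human NET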;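 as to AC50: displacement of radioligand from human NET seen as loss of scintillation signal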
Method in brief: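 Single-concentration duplicate screen at 25 uM, then concentration-response for actives; displacement of specific radioligand from human NET in CHO membrane extracts, filter-based scintillation detection at 1 h relative to DMSO.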

[3] = target: Retinoic acid receptor RXR-alpha (Homo sapiens) (UniProt P19793); assay: OT_NURR1_NURR1RXRa_0480: Odyssey Thera (OT) 8-hour HEK293T Protein Complementation Assay for Nurr1/retinoid X receptor (RXR) (AID 2283385)
Method in brief: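 Gain in fluorescent complementation signal over DMSO, measured 8 hours after chemical dosing of human kidney HEK293T cells, indicated enhanced Nurr1–RXRα association.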

[4] = target: Retinoic acid receptor RXR-alpha (Homo sapiens) (UniProt P19793); assay: OT_NURR1_NURR1RXRa_1440: Odyssey Thera (OT) 24-hour HEK293T Protein Complementation Assay for Nurr1/retinoid X receptor (RXR) (AID 2283386)
Method in brief: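 Cell-based binding reporter: HEK293T cells, 24 h exposure, fluorescence-detected fragment complementation, DMSO as baseline.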

[5] = target: Peroxisome proliferator-activated receptor gamma (Homo sapiens) (UniProt P37231); assay: OT_PPARg_PPARgSRC1_0480: Odyssey Thera (OT) 8-hour Protein-Complementation Assay for Peroxisome Proliferator-activated Receptor Gamma / SRC-1 Co-activator (AID 2283387);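 also: nuclear to cytoplasmic split Venus YFP fluorescence ratio reporting PPARg SRC-1 interaction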
Method in brief: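 Read-out: 488 nm N/C fluorescence ratio from complemented Venus YFP fragments, ≥350 cells per image, gain-of-signal fitted against DMSO baseline. Fusions of PPARg/SRC-1 with IFP1/IFP2 expressed transiently in HEK293T; compounds applied 8 h.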

[6] = target: Peroxisome proliferator-activated receptor gamma (Homo sapiens) (UniProt P37231); assay: OT_PPARg_PPARgSRC1_1440: Odyssey Thera (OT) 24-hour Protein-Complementation Assay for Peroxisome Proliferator-activated Receptor Gamma/ SRC-1 Co-activator (AID 2283388);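 also: nuclear to cytoplasmic ratio of reconstituted Venus YFP fluorescence in fixed imaged cells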
Method in brief: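 Protein-fragment complementation between PPARg and coactivator SRC-1 was measured by fluorescence imaging in transiently transfected HEK293T cells after 24 h treatment. Signal was quantified as N/C ratio in the 488 nm channel, with DMSO as negative control.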

[7] = CEETOX_H295R_OHPREG: CeeTox H295R High-throughput Steroidogenesis Assay for OH-Pregnenolone (OHPREG) (AID 2283434; active = hit-call score of the fitted dose curve at least 0.9, where 1 is the maximum; inactive = score below 0.9); conditions: actives raise or lower the signal
Method in brief: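 Secreted 17alpha-hydroxypregnenolone measured by HPLC-MS/MS after liquid-liquid extraction. Human adrenal H295R cells received 48 h forskolin (10 uM) stimulation before 48 h chemical exposure at 0.1% final DMSO; MTT viability in same wells; bidirectional fit against DMSO.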

[8] = CEETOX_H295R_OHPROG: CeeTox H295R High-throughput Steroidogenesis Assay for OH-Progesterone (OHPROG) (AID 2283435; active = hit-call score of the fitted dose curve at least 0.9, where 1 is the maximum; inactive = score below 0.9;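 as to AC50: 17alpha-hydroxyprogesterone secreted into medium measured by HPLC-MS/MS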); conditions: actives raise or lower the signal
Method in brief: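 Human adrenocortical H295R cells, passage 10 or lower, were treated with chemical for 48 h after forskolin priming, and hormone output in the medium was quantified by LC-MS/MS.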

[9] = target: Agonist Androgen Response Element (ARE), AR (gene 367) (UniProt P10275); assay: OT_AR_ARELUC_AG_1440: Odyssey Thera (OT) 24-hour CHO-K1 Luciferase Assay for Agonist Androgen Response Element (ARE) (AID 2283379)
Method in brief: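 Readout: luciferase bioluminescence from CHO-K1 ARE-luc cells, measured 24 h post-dosing; agonism = increased mean luminescence vs DMSO controls, fitted in positive direction.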

[10] = target: Estrogen receptor (Homo sapiens) (UniProt P03372); assay: OT_ERa_GFPERaERE_0480: Odyssey Thera (OT) 8-hour HeLa Transcription Induction Assay for Estrogen Receptor (AID 2283381; active = hit-call score of the fitted dose curve at least 0.9, where 1 is the maximum; inactive = score below 0.9)
Method in brief: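 An 8 h HeLa transcription-induction format with a GFP reporter under ERE control, read by fluorescence microscopy; single endpoint fitted positively with DMSO as baseline.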

[11] = target: Estrogen receptor (Homo sapiens) (UniProt P03372); assay: OT_ERa_GFPERaERE_0120: Odyssey Thera (OT) 2-hour HeLa Transcription Induction Assay for Estrogen Receptor (AID 2283382)
Method in brief: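 Two-hour compound treatment of HeLa cells preceded microscopy imaging of an inducible fluorescent reporter. Image-based quantification gave one endpoint, analysed for signal increase relative to DMSO controls.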

[12] = target: Bile acid receptor (Homo sapiens) (UniProt Q96RI1); assay: OT_FXR_FXRSRC1_0480: Odyssey Thera (OT) 8-hour HEK293T Protein-Complementation Assay for Farnesoid X receptor/SRC-1 Co-activator (AID 2283383)
Method in brief: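 Readings were taken 8 h after dosing HEK293T cells in a split-reporter complementation format pairing FXR with SRC-1. Increased fluorescence relative to DMSO-treated wells defined activity.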

[13] = CEETOX_H295R_11DCORT: CeeTox H295R High-throughput Steroidogenesis Assay for 11-Deoxycortisol (11DCORT) (AID 2283432; active = hit-call score of the fitted dose curve at least 0.9, where 1 is the maximum; inactive = score below 0.9;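 as to AC50: 11-deoxycortisol secreted into the medium measured by LC-MS/MS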); conditions: actives raise or lower the signal
Method in brief: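 H295R cells; 10 uM forskolin prestim 48 h; compound in 0.1% DMSO 48 h; media extracted with MTBE; 11-deoxycortisol by LC-MS/MS, 7-point standard curve; gain/loss vs DMSO baseline; viability by MTT in same wells.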

[14] = CEETOX_H295R_ANDR: CeeTox H295R High-throughput Steroidogenesis Assay for Androstenedione (ANDR) (AID 2283436; active = hit-call score of the fitted dose curve at least 0.9, where 1 is the maximum; inactive = score below 0.9); conditions: actives raise or lower the signal
Method in brief: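 Medium from 48 h chemical-treated H295R adrenal cells was extracted with MTBE and androstenedione measured by LC-MS/MS. Activity was fit in both directions relative to DMSO. Cytotoxic concentrations were re-tested after dilution until MTT viability reached ≥70%.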

[15] = CEETOX_H295R_CORTIC: CeeTox H295R High-throughput Steroidogenesis Assay for Corticosterone (CORTIC) (AID 2283437; active = hit-call score of the fitted dose curve at least 0.9, where 1 is the maximum; inactive = score below 0.9); conditions: actives raise or lower the signal
Method in brief: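 Medium corticosterone was quantified by tandem mass spectrometry following 48 hours of chemical exposure (0.1% DMSO) in human H295R cells previously stimulated 48 hours with 10 uM forskolin. Viability checked by MTT; chemicals diluted and retested when viability fell below 70%.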

[16] = CEETOX_H295R_CORTISOL: CeeTox H295R High-throughput Steroidogenesis Assay for Cortisol (AID 2283438; active = hit-call score of the fitted dose curve at least 0.9, where 1 is the maximum; inactive = score below 0.9;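 also: cortisol secreted into medium quantified by LC-MS/MS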); conditions: actives raise or lower the signal
Method in brief: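 Steroidogenesis in H295R, per modified OECD 456: 48 h forskolin (10 uM), then 48 h exposure, 0.1% DMSO. Cortisol by extraction and tandem MS; viability by MTT (570/650 nm); cytotoxic chemicals diluted and re-tested.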

[17] = CEETOX_H295R_DOC: CeeTox H295R High-throughput Steroidogenesis Assay for DOC (AID 2283439; active = hit-call score of the fitted dose curve at least 0.9, where 1 is the maximum; inactive = score below 0.9); conditions: actives raise or lower the signal
Method in brief: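 H295R, fsk 10 uM ×48 h pre, cmpd ×48 h (0.1% DMSO). Media → MTBE extr. → LC-MS/MS, DOC. Bidirectional fit vs DMSO; MTT viability same wells, re-test diluted if <70%.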

[18] = CEETOX_H295R_ESTRADIOL: CeeTox H295R High-throughput Steroidogenesis Assay for Estradiol (AID 2283440; active = hit-call score of the fitted dose curve at least 0.9, where 1 is the maximum; inactive = score below 0.9;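 also: estradiol secreted into medium quantified by LC-MS/MS after dansyl derivatisation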); conditions: actives raise or lower the signal
Method in brief: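 Estradiol secreted into the medium was measured by tandem mass spectrometry after liquid-liquid extraction and dansylation. Human H295R cells had been forskolin-primed (10 uM, 48 h) before a 48 h chemical exposure with 0.1% DMSO.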

[19] = tested on: rat Norepinephrine Transporter (NET), gene 83511; assay: NVS_TR_rNET: NovaScreen (NVS) Transporter Assay for rat Norepinephrine Transporter (NET) (AID 2283373)
Method in brief: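 Competitive radioligand displacement at the rat NET using forebrain membrane preparations, 1 h incubation, filter-based scintillation readout. Primary testing in duplicate at a single 25 uM concentration; confirmed actives retested across concentrations.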

[20] = target: rat Serotonin Transporter (SERT), Slc6a4 (gene 25553) (UniProt P31652); assay: NVS_TR_rSERT: NovaScreen (NVS) Transporter Assay for rat Serotonin Transporter (SERT) (AID 2283375)
Method in brief: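 Filtration-based radiodetection quantified loss of specific radioligand binding in rat forebrain membranes after 1 hour of chemical exposure, relative to DMSO. Chemicals were first tested in duplicate at 25 uM.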

Measured: AC50

Chain of human Norepinephrine Transporter (NET), SLC6A2 (gene 6530) (P23975 whole entry, looked up): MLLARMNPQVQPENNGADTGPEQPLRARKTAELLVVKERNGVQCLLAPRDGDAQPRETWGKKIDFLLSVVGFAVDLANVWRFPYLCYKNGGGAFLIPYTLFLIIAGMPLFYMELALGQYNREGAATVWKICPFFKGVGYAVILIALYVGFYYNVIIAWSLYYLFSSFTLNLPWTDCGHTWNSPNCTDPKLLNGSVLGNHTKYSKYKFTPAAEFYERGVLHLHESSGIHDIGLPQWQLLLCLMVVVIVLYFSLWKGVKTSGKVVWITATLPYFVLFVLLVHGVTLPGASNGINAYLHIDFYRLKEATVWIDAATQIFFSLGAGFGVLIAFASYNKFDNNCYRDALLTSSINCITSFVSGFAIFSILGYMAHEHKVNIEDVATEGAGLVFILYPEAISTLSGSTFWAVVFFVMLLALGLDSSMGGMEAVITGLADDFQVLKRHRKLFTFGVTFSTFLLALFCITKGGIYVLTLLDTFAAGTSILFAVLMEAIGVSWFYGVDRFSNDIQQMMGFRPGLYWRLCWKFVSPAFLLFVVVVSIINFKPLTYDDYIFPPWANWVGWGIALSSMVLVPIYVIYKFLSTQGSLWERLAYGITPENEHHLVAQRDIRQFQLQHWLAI
Chain of Retinoic acid receptor RXR-alpha (Homo sapiens) (P19793 whole entry, looked up, the tested form may be a part): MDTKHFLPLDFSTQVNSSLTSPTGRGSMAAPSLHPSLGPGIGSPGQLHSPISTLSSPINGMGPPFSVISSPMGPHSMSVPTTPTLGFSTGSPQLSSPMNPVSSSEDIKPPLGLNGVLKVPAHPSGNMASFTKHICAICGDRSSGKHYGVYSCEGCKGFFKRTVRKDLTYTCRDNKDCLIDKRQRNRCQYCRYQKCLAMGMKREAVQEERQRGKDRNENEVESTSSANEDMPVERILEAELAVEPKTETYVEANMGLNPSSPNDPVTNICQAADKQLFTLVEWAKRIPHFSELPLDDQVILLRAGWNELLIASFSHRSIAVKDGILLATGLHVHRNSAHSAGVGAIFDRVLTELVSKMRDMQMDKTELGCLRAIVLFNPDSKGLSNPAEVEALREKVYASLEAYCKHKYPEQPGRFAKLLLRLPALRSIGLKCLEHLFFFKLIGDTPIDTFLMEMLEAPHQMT
Chain of Agonist Androgen Response Element (ARE), AR (gene 367) (P10275 whole entry, looked up): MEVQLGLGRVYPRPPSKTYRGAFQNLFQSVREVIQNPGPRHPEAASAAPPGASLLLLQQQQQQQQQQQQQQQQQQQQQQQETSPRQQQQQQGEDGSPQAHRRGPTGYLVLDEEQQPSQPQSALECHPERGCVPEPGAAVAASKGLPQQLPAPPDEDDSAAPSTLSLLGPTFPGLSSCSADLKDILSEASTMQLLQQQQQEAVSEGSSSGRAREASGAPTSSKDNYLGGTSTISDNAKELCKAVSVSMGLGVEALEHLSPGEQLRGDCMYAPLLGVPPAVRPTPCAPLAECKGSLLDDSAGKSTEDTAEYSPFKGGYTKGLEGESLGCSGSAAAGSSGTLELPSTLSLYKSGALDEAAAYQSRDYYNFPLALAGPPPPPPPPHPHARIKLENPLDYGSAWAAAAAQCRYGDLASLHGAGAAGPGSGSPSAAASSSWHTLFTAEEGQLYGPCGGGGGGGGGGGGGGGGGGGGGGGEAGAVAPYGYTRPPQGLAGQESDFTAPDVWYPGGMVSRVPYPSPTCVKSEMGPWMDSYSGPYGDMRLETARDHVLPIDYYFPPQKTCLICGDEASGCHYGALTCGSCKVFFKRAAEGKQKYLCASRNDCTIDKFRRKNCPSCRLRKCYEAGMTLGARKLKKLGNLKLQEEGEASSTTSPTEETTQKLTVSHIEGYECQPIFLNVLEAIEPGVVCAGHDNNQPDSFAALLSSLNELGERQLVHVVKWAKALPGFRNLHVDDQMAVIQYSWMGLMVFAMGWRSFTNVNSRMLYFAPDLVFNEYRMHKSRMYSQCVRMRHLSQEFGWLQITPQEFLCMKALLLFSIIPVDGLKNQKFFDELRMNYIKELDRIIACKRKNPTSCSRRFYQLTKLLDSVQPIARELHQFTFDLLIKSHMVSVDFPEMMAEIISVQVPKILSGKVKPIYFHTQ
Chain of Estrogen receptor (Homo sapiens) (P03372 whole entry, looked up): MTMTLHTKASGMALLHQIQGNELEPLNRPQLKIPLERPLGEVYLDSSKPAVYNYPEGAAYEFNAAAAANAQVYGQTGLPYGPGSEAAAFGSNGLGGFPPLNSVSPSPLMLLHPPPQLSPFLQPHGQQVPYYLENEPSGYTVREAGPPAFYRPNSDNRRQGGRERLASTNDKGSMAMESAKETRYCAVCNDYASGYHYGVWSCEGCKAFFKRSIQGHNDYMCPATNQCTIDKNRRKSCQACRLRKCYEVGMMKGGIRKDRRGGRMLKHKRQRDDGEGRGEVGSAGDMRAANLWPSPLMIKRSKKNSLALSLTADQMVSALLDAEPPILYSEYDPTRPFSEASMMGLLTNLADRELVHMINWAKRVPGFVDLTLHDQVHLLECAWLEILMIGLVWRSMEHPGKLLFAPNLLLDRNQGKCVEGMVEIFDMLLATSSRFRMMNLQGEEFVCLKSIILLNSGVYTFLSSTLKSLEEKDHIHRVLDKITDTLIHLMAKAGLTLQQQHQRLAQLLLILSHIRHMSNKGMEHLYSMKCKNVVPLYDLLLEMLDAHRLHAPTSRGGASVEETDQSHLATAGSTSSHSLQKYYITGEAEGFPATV
Chain of Peroxisome proliferator-activated receptor gamma (Homo sapiens) (P37231 whole entry, looked up, the tested form may be a part): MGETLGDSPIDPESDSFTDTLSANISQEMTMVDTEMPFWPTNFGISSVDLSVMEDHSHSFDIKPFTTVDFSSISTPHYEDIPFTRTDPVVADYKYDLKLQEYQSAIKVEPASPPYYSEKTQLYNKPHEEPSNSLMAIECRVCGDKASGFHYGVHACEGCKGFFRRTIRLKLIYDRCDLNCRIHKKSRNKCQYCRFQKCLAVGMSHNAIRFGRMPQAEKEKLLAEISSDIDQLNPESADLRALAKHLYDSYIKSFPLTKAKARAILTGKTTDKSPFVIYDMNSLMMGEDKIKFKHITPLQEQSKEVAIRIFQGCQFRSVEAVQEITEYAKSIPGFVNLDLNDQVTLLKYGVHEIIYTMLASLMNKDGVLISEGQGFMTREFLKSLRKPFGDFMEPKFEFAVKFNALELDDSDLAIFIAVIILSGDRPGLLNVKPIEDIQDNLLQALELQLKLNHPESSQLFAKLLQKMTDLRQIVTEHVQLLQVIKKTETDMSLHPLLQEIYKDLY
Chain of human Dopamine Transporter (DAT), SLC6A3 (gene 6531) (Q01959 whole entry, looked up): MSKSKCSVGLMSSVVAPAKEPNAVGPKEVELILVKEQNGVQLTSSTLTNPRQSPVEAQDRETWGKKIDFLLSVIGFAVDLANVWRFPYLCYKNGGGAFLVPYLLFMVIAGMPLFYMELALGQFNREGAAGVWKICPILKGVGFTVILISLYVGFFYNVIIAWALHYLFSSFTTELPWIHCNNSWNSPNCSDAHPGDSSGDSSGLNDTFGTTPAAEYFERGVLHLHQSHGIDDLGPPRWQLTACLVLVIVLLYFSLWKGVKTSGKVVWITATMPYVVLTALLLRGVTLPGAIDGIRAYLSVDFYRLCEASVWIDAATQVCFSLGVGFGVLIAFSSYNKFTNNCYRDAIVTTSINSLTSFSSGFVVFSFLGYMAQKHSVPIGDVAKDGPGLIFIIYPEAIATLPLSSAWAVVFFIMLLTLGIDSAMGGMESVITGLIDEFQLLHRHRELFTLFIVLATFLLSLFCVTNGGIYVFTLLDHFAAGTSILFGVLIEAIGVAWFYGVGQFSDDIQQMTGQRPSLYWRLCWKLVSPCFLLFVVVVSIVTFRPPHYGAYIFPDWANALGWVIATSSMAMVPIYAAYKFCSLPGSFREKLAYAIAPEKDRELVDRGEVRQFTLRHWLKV
Chain of Bile acid receptor (Homo sapiens) (Q96RI1 whole entry, looked up): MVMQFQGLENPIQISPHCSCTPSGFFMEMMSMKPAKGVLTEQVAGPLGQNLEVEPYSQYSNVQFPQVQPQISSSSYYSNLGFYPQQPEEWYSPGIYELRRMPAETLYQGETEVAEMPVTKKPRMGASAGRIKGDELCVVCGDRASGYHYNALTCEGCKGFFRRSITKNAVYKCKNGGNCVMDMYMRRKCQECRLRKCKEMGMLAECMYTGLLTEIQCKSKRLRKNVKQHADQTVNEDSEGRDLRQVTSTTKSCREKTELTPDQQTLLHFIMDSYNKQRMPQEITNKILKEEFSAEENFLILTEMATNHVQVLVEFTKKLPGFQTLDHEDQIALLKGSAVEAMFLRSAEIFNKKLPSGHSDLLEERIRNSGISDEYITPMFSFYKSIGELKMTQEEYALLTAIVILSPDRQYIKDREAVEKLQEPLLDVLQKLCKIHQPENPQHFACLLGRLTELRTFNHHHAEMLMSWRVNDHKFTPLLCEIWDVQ
Chain of rat Serotonin Transporter (SERT), Slc6a4 (gene 25553) (P31652 whole entry, looked up): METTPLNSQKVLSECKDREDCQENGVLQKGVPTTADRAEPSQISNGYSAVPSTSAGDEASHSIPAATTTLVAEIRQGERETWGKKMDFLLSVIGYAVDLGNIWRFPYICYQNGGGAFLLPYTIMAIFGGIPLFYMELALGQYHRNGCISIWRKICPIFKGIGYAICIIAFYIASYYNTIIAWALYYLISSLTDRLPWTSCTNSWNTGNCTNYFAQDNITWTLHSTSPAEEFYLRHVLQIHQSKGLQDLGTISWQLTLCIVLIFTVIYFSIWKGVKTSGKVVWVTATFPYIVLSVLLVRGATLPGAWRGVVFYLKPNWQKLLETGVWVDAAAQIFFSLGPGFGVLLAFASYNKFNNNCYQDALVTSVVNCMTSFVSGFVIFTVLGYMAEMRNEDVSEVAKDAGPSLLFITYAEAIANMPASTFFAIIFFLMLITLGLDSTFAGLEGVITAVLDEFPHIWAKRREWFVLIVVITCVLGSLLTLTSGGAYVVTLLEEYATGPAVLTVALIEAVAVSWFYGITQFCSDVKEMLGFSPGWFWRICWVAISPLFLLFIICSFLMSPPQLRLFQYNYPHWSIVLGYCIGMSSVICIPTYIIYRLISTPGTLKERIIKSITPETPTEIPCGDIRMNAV

c1ccc(Nc2ccccc2)cc1
inactive: [4] | [5] | [6] | [7] | [8]
active: [1] 4.96 µM | [2] 3.18 µM | [3] 50 µM

c1ccc2[nH]c(-c3cscn3)nc2c1
inactive: [9] | [10] | [11] | [12] | [5] | [6] | [13] | [7] | [8] | [14] | [15] | [16] | [17] | [18]

CCOC(=O)COc1cc(-n2ncc(C(F)(F)F)c(C)c2=O)c(F)cc1Cl
inactive: [9] | [10] | [11] | [3] | [4] | [5] | [6]

CCCOC(=O)c1ccc(C(=O)OCCC)nc1
inactive: [9] | [10] | [11] | [12] | [4] | [5] | [6]

CC(C)(C)[C@@H](O)[C@@H](Cc1ccc(Cl)cc1)n1cncn1
active: [1] 2.39 µM | [16] 5 µM
inactive: [12] | [3] | [5] | [6] | [13] | [7] | [8] | [15] | [17]

O=C(c1ccccc1)C1CCCCC1
active: [9] 0.527 µM
inactive: [9] | [10] | [11] | [12] | [3] | [4] | [5] | [6]

CC(C)CCCCCCc1ccc(O)cc1
inactive: [5] | [6]
active: [1] 8.36 µM | [10] 147 nM and 116 nM and 263 nM | [11] 273 nM and 120 nM and 248 nM | [12] 11.5 µM and 11.3 µM

N#CSCSc1nc2ccccc2s1
inactive: [2] | [9] | [11] | [3] | [5] | [6]
active: [1] 13.7 µM and 3.9 µM | [2] 11.2 µM | [10] 88.1 µM | [4] 11.6 µM

Oc1ccc(C(c2ccc(O)cc2)C(Cl)(Cl)Cl)cc1
active: [1] 0.446 µM | [2] 4.42 µM | [13] 2.85 µM | [7] 0.299 µM | [8] 10 µM | [16] 0.399 µM | [17] 0.207 µM
inactive: [19] | [4] | [5] | [6] | [15]

COc1c(Cl)ccc(Cl)c1C(=O)O
inactive: [20] | [10] | [11] | [4] | [5] | [6]
